Assay results from PubChem BioAssay AID493036 (Sanford-Burnham Center for Chemical Genomics, 2011).
The whole screen tested about 330,000 compounds, of which about 560 (0.17%) were called active.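 Rule for the calls: active = activation at or above 40% of the spot to cytoplasm intensity ratio, with at least 20 cells analyzed; inconclusive = wells under 20 cells, flagged as cytotoxic or low count; inactive = the rest.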 Shown is part of a subset that was picked to be rich in actives.

Key:
[1] = agonists of human NTR1, primary screen, imaging, U2OS cells, beta-arrestin-GFP, high content (AID 493036); settings: NTR1-U2OS beta-arrestin-GFP spot imaging, agonist mode; measured here: cell count, cytotoxicity flag; at 20 µM;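 for activation: 0% = DMSO without peptide and 100% = 100 nM NTR1 peptide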
[2] = target: Neurotensin receptor type 1 (Homo sapiens) (UniProt P30989); assay: as above; settings: NTR1-U2OS beta-arrestin-GFP spot imaging, agonist mode; at 20 µM; stronger effect = higher value
Chain of Neurotensin receptor type 1 (Homo sapiens) (P30989 whole entry, looked up): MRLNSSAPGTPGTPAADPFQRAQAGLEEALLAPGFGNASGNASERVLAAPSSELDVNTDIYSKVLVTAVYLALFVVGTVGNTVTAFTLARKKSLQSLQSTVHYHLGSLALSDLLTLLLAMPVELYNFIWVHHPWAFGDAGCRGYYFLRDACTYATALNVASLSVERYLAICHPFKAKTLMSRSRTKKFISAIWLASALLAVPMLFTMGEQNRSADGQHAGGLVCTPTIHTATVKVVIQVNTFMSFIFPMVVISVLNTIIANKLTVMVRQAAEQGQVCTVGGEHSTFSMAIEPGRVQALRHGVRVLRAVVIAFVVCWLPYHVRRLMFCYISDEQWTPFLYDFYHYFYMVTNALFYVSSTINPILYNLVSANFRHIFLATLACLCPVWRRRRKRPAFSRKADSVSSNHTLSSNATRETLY

| SMILES | cell count [1] | activation [2] |
| --- | --- | --- |
| CC(C)(C)OC(=O)CNC(=O)c1[nH]cnc1C(=O)N[C@@H](Cc1ccccc1)C(=O)OCc1ccccc1 | 87 cells | 15.2% (inactive) |
| Cc1coc(C)c1C(=O)CC1(O)C(=O)N(C)c2ccc(Cl)cc21 (stereo not drawn) | 91 cells | -1% (inactive) |
| O=C(N/N=C/c1ccc(OC(=O)c2ccccc2Cl)cc1)c1ccc(O)cc1 | 65 cells | 40.7% (active) |
| Cc1nnc(-c2ccc(Oc3ccc(C)c(C)c3)c([N+](=O)[O-])c2)o1 | 52 cells | -0.2% (inactive) |
| COc1ccc(CC(NC(C)=O)C(=O)N2CCN(C(=O)Nc3cccc(Cl)c3)CC2)cc1OC (stereo not drawn) | 63 cells | -0.5% (inactive) |
| CSc1ccc(CNCCN2CCOCC2)cc1 | 55 cells | -2.1% (inactive) |
| CC(C)Oc1c(Br)cc(Br)cc1/C=N/NC(N)=S | 60 cells | 66.8% (active) |
| CCc1ccccc1NC(=O)/C(=C/c1ccccc1)c1ccccc1 | 63 cells | 6.1% (inactive) |
| Cc1cc2c(cc1C)N(C(=O)CN1C(=O)c3ccccc3C1=O)C(C)(C)c1ssc(=S)c1-2 | 52 cells | 23.8% (inactive) |
| Cc1ccc(NC(=O)COc2coc(CN3CCc4ccccc4C3)cc2=O)cc1Cl | 63 cells | 40.7% (active) |
| CCCCCOC(=O)C1=C(C)Nc2nnnn2C1c1ccc(OC)c(OC)c1OC (stereo not drawn) | 85 cells | 0.9% (inactive) |
| CC(Oc1ccccc1)C(=O)Nc1oc(-c2ccco2)c(-c2ccco2)c1C#N (stereo not drawn) | 69 cells | -1.6% (inactive) |
| Cc1cc(C)cc(NC(=O)COc2coc(CN3CCN(c4ccccc4)CC3)cc2=O)c1 | 47 cells | 1.4% (inactive) |
| Cc1nc2ccc(C(=O)N/N=C/c3ccc(O)cc3)cc2[nH]1 | 50 cells | -0.6% (inactive) |
| CC(C)(C)OC(=O)NCCCCCNC(=O)c1[nH]cnc1C(=O)Nc1nccs1 | 56 cells | 2.3% (inactive) |
| OC(CN=c1sc2ccccc2n1CC(O)COc1ccccc1)COc1ccccc1 (stereo not drawn) | 92 cells | 58.9% (active) |
| COc1cccc(/C=N/Nc2cc(C)nc(-c3ccccc3O)n2)c1O | 51 cells | 46.3% (active) |
| Oc1ccc(-c2nnc(Nc3ccccc3)c3ccccc23)cc1 | 62 cells | -0.2% (inactive) |
| COc1cc(/C=C2/C(=O)ON=C2C)ccc1OCc1cccc(F)c1 | 41 cells | 5.9% (inactive) |
| C=CCOc1ccc(/C=C2/C(=O)ON=C2C)cc1OCC | 89 cells | 2.1% (inactive) |
| CC1(C)Cc2ccccc2-c2nc(CN3CCOCC3)[nH]c(=O)c21 | 89 cells | -0.1% (inactive) |
| CC(=O)c1ccc(N2Cc3ccccc3C2)cc1 | 66 cells | 0.5% (inactive) |
| CC1(C(=O)N/N=C/c2cc3c(cc2Br)OCO3)CC1(Br)Br (stereo not drawn) | 71 cells | 5.3% (inactive) |
| O=c1oc2ccccc2cc1-c1csc(Nc2ccc(O)cc2)n1 | 50 cells | 76.8% (active) |
